The text below walks through data of PubChem BioAssay (NCATS).

Where “and” joins values, the source holds several entries; their conditions need not be identical. Equal entries are not always repeated. Values without a mark were called inactive. Inconclusive results are not listed. Calls of active or inactive are those of the source. Unless noted, the call rests on the fitted dose curve; in most records, active means well fitted curve in either direction with a large enough effect (not every such curve was filed as active); inconclusive means small, poorly fitted or top-dose-only effect, or another doubt; inactive means flat fitted curve, though single readings scatter.

Assay [1] is described as follows: AP1 Signaling Pathway (AID 357).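 Further: ME-180 reporter cells stimulated with EGF at its EC50 level; on the % scale 0 is the no-effect control and ±100 the full control effect.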 A digest of the protocol: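 In this screen, ME-180 cells in Opti-MEM with 0.5% dialyzed FBS received EC50 EGF and compound titrations for 5 h. AP-1 reporter beta-lactamase was detected via CCF4 ratio, giving AC50 for positive and negative modulators.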
The nature of assay [2]: NFAT Signaling Pathway (AID 444).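 Further: carbachol stimulus at about its EC50 of 1 µM final; on the % scale 0 is the no-effect control and ±100 the full control effect.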 Particulars: Jurkat NFAT-bla M1, carbachol, beta-lactamase ratio, 5 h; at 38 µM (top of the series) unless noted. In outline: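 Jurkat cells carrying an NFAT-driven β-lactamase reporter and co-transfected muscarinic M1 receptor were treated with compound plus carbachol (1 uM final, an EC50 level) for 5 h at 37 °C. CCF4 loading followed for 1 h at RT; 460/530 nm ratio gave %activity.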

Assay [3] deals with Glucocorticoid receptor (Homo sapiens) (UniProt P04150). Description: GR-EFC Redistribution (AID 451; calls by dose curve; further: potency means the concentration at half of the fitted maximal effect). The following applies: CHO-K1 GR-EFC translocation, beta-gal luminescence, 2 h. In outline: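 CHO-K1 cells stably expressing nuclear-localized β-gal enzyme acceptor and GR fused C-terminally to the enzyme donor fragment; ligand-driven nuclear translocation restores β-gal by complementation. Compounds titrated up to 46 uM final, 2 h at 37 °C; luminescence read.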

In assay [4] the target is Mitogen-activated protein kinase 10 (Mus musculus) (UniProt Q61831). Description: JNK3 AlphaScreen Assay (AID 530).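 Further: kinase came from lysate of stimulated human HepG2 cells; signal reports phosphorylation of biotinylated GST-cJun 1-79 at Ser73 with 10 µM ATP; on the % scale 0 is the no-effect control and ±100 the full control effect.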 A digest of the protocol:
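JNK3 came from HepG2 lysates pre-activated with IL-1beta and TNF-alpha and phosphorylated biotinylated GST-cJun (1-79) at 10 uM ATP, pH 7.6, room temperature. Compounds were titrated. AlphaScreen signal used anti-phospho-cJun (Ser73) antibody.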
A general note: Alpha assays give light when donor and acceptor beads are brought close together.

The target in assay [5] is 3',5'-cyclic-AMP phosphodiesterase 4B (Homo sapiens) (UniProt Q07343). Nature of the assay: qHTS Assay for Inhibitors of PDE-IV (AID 607; active means well fitted activation curve with a large enough effect in the main read-out, with a control signal flat, not every such curve was filed as active; further: % of control where 0% means no effect). A digest of the protocol:
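The readout is membrane depolarisation from a cAMP-sensing CNG channel, detected with a potential dye at ex 535/em 590. Cells were HEK293-derived (endogenous PDE-IV) at 1000 cells/well, titrated up to 22.9 uM final.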
(In general: qHTS replaces the single test concentration by a dilution series.)

Assay [6] is described as follows: Stat Signaling Pathway (AID 446).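 Further: ME-180 cervical cancer cells given 40 pM IL-6 alongside compound; SIE-controlled beta-lactamase reporter measured as 460/530 nm FRET emission ratio; on the % scale 0 is the no-effect control and ±100 the full control effect.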 The following applies: ME-180 SIE beta-lactamase reporter, IL-6 stimulated, 5 h. A digest of the protocol:
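Screening format detects activators and inhibitors alike: ME-180 SIE-bla cells stimulated at 40 pM IL-6 for 5 hrs with compound, then dual-emission beta-lactamase read at 405 nm excitation.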

The target of assay [7] is Glucocorticoid receptor (Homo sapiens) (UniProt P04150). Description: GR-GFP Redistribution (AID 450;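 active means compounds whose dose series gives a full or clear partial fitted curve of increased nuclear translocation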; further: potency means the concentration at half of the fitted maximal effect). Particulars: U2OS GR-GFP nuclear translocation, laser cytometry, 2 h.
The mark [8] stands for this setting: at 38 µM (top of the series) unless noted.

Glucocorticoid receptor (Homo sapiens), sequence (P04150 whole entry, looked up, the tested form may be a part): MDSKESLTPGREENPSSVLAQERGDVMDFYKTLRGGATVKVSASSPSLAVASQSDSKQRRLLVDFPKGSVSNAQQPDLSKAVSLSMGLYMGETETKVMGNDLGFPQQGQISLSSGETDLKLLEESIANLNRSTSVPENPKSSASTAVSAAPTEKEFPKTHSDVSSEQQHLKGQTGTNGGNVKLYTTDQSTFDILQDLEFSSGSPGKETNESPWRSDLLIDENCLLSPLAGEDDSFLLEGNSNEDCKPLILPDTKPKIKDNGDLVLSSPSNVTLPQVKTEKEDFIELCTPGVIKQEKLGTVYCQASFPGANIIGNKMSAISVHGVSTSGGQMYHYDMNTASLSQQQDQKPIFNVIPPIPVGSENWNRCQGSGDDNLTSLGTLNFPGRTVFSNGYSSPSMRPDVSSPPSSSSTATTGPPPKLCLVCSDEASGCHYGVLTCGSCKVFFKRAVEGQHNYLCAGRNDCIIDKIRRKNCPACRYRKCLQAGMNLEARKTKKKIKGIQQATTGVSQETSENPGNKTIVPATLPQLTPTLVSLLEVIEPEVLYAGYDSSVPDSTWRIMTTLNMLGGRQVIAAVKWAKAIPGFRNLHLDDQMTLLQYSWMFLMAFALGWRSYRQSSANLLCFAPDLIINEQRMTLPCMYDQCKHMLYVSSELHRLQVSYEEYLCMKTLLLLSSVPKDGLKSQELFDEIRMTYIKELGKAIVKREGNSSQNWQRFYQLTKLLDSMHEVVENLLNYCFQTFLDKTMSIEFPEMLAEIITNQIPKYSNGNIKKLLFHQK
3',5'-cyclic-AMP phosphodiesterase 4B (Homo sapiens), sequence (Q07343 whole entry, looked up): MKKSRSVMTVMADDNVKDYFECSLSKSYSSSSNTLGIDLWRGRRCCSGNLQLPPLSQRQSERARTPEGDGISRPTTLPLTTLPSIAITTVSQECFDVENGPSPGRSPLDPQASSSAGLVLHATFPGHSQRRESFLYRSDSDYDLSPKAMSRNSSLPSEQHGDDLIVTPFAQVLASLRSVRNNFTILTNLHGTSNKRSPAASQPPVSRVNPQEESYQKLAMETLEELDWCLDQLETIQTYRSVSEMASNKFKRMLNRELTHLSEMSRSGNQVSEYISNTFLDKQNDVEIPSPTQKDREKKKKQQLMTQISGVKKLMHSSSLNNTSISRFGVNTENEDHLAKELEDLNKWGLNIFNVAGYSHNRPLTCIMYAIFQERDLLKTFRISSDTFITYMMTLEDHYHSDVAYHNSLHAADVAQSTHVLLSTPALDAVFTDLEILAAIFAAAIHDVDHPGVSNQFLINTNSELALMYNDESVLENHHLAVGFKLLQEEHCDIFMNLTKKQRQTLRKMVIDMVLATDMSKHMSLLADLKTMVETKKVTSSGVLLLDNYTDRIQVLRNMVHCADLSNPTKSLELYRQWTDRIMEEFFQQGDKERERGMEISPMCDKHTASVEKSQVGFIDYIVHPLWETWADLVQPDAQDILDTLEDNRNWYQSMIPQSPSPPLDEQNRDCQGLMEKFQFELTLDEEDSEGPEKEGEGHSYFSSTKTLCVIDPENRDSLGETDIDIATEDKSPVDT

As for `NCCc1ccc(S(=O)(=O)F)cc1`, the result in assay [1] and in assay [4] was inactive. The activity change, negative = inhibition in assay [2] was 2.53%. Further, the Potency in assay [3] is > 46 µM. Moreover, in assay [5], the Potency entry was “inactive”.
Consider `CCCN1CCc2cc(O)cc3c2[C@H]1Cc1ccc(O)c(O)c1-3`, for which the compound was called inactive in assay [1] and in assay [4]. For the same compound, the activity, negative = inhibition in assay [6] (setting [8]) was 39.4%. In addition, the Potency in assay [7] and in assay [3] was > 46 µM throughout. The Potency entry in assay [5] was “inactive”.
Regarding `CCCn1c(C)c(C(=O)c2ccc3ccccc3c2)c2ccccc21`, the outcome in assay [1] and in assay [4] was inactive. Besides, the activity, negative = inhibition in assay [6] (setting [8]) is -13.9%. In addition, the Potency in assay [7] and in assay [3] was > 46 µM in each case. The Potency result in assay [5] was “inactive”.
On to `CC(C)(C)c1cc(C=C(C#N)C#N)cc(C(C)(C)C)c1O`, for which the outcome in assay [1] and in assay [4] was inactive. Besides, in assay [2], the activity change, negative = inhibition is -108% (active). Also, the Potency in assay [3] is > 46 µM.
Regarding `CN1CCc2cc(O)cc3c2[C@H]1Cc1ccc(O)c(O)c1-3`, the result in assay [1] was inactive. In addition, the activity change, negative = inhibition in assay [2] was -24.8%. The activity, negative = inhibition in assay [6] (setting [8]) is -18.2%. Besides, the Potency in assay [3] was > 46 µM. Also, the Potency entry in assay [5] was “inactive”.
Turning to `O=P(O)(O)C(Cl)(Cl)P(=O)(O)O`, the outcome in assay [1] and in assay [4] was inactive. For the same compound, the activity change, negative = inhibition in assay [2] was 10.1%. The Potency result in assay [5] was “inactive”.
For the compound `CN1CCc2cccc(Cl)c2CC1`, the call in assay [1] was inactive. The activity change, negative = inhibition in assay [2] is 3.59%. For the same compound, the activity, negative = inhibition in assay [6] (setting [8]) is 15.3%. In assay [3], the Potency is > 46 µM. Besides, the Potency result in assay [5] is “inactive”.
As to `CP(=O)(O)C1=CCNCC1`, the outcome in assay [1] and in assay [4] was inactive. Further, the activity change, negative = inhibition in assay [2] is -1.42%. In addition, in assay [6] (setting [8]), the activity, negative = inhibition was -9.22%. Moreover, the Potency in assay [3] was > 46 µM. Also, the Potency result in assay [5] was “inactive”.
Regarding `C[N+]1(C)CCN(c2ccccc2)CC1`, the result in assay [1] and in assay [4] was inactive. In addition, the activity, negative = inhibition in assay [6] (at 17.2 µM (top of the series)) was -10%; in assay [6] (at 38 µM (top of the series)) it was -4.82%. The Potency in assay [7] was > 46 µM and > 20.6 µM; in assay [3] it was > 46 µM. In assay [5], the Potency result is “inactive”.
On to `CCCCCCC(C)(C)c1ccc([C@@H]2C[C@H](O)CC[C@H]2CCCO)c(O)c1`, for which the compound was classed as inactive in assay [1] and in assay [4]. In addition, the activity, negative = inhibition in assay [6] (setting [8]) is -25.8%. The Potency in assay [3] was > 46 µM. Besides, the Potency entry in assay [5] is “inactive”.
With `C[N+]1(C)[C@@H]2CC[C@H]1CC(OC(=O)c1c[nH]c3ccccc13)C2` (some centres not stated), the result in assay [1] and in assay [4] was inactive. Also, the Potency in assay [3] is > 46 µM. In addition, the Potency entry in assay [5] was “inactive”.
Regarding `OCc1cnc[nH]1`, the outcome in assay [1] was inactive. In addition, the activity change, negative = inhibition in assay [2] is 7.81%. Besides, the Potency in assay [3] was > 46 µM. Besides, the Potency entry in assay [5] was “inactive”.
In the case of `CN1[C@@H]2CC[C@H]1CC(OC(=O)C1C=Nc3ccccc31)C2` (some centres not stated), the call in assay [1] was inactive. The activity, negative = inhibition in assay [6] (setting [8]) is 3.6% [at 17.2 µM].
For the compound `NNC(=O)c1ccc(O)cc1`, in assay [1], the call was inactive. Further, in assay [2], the activity change, negative = inhibition was -6.3%. In assay [6] (setting [8]), the activity, negative = inhibition was 13.1%. In assay [3], the Potency was > 46 µM. Further, the Potency entry in assay [5] was “inactive”.
As to `C[N+]1(C)CCc2cc3c(cc2[C@H]1[C@@H]1OC(=O)c2c1ccc1c2OCO1)OCO3`, the compound was classed as inactive in assay [1]. The activity change, negative = inhibition in assay [2] is -19.2% [at 17.2 µM]. For the same compound, in assay [7], the Potency was > 20.6 µM.
`C[C@@H](Cc1ccccc1)NCCC(c1ccccc1)c1ccccc1`: the compound was classed as inactive in assay [1] and in assay [4]. In assay [6] (setting [8]), the activity, negative = inhibition was -3.28% [at 17.2 µM].
Consider `C[N+](C)(C)CC#CCN1CCCC1=O`, for which the call in assay [1] and in assay [4] was inactive. For the same compound, the Potency in assay [3] was > 46 µM.
